Test results from ChEMBL document CHEMBL4513216, “Probing the Open Global Health Chemical Diversity Library for Multistage-Active Starting Points for Next-Generation Antimalarials” (ACS Infect Dis, 2020).
Screen size: about 68,000 compounds; about 2,700 (4%) showed an effect of 50% or more. For the sample, strong results were picked, then their nearest neighbours and some compounds at random.

Tested on: Plasmodium berghei
Assay: Screen against P. berghei liver stage (PbLuc), transformed with Luciferase, at 2uM
Format: functional, HepG2
Conditions: tested at 2 uM

SMILES | INHIBITION [%]
Fc1ccc(CN2CCO[C@H]3[C@H](OCc4ccncc4)CC[C@@H]32)cc1 | 4.54
CC(C)Oc1ncc(C(=O)N2CCC(CC(N)=O)CC2)cc1Cl | 64.9
c1cncc(C2CC3(CCN(c4cnccn4)CC3)c3ccccc32)c1 (stereo unspecified) | -8.91
COCCOc1ccccc1NC(C)C(=O)NC(=O)NC(C)(C)C (stereo unspecified) | -19.21
Cc1cc(-c2nnn(CCNS(C)(=O)=O)n2)ccc1F | 69.72
CC(C)c1nnc2n1CCN(C(=O)c1cc3cc(F)ccc3[nH]1)C2 | 31.57
CN(C)S(=O)(=O)N1CCCCCC1c1cc(-c2ccc(F)cc2)no1 (stereo unspecified) | 6.64
COc1cccc(NC(=O)N(CCC(F)(F)F)C[C@H](O)CO)c1 | 50.6
O=C1C[C@H]2[C@@H](CCN2C(=O)Cc2cccs2)N1Cc1cccnc1 | 55.7
Cc1cc(C2CCCN2CCCc2nc3ccccc3o2)on1 (stereo unspecified) | -27.69
Cc1ccc(CN2CCC(NC(=O)c3scnc3C)CC2)cc1 | -21.72
COc1ccc(CNC(=O)NC(C)(CO)C2CC2)c(C(F)(F)F)c1 (stereo unspecified) | -16.93
CN(C)C(=O)C1CN(Cc2ccccn2)CCN(S(C)(=O)=O)C1 (stereo unspecified) | 25.72
O=c1c2sccc2nc2n1CCN(Cc1ccc(F)c(F)c1)CC2 | 15.72
Cc1cc(C)n(C2CN(CC(O)c3cc(F)ccc3F)C2)n1 (stereo unspecified) | 53.98
CC(C)(CNC1CCCN(Cc2ccccc2F)C1)CN1CCOCC1 (stereo unspecified) | 18.22
O=C(O)c1cc(-c2cc[nH]n2)cc(S(=O)(=O)N2CCCCCC2)c1 | 23.17
COCC(=O)N1CC(C(=O)NCC2CC2)C2(CCOCC2)C1 (stereo unspecified) | -13.16
O=C1CC(NS(=O)(=O)c2ccc(Br)cc2)CN1 (stereo unspecified) | 27.9
CSCc1nc(CCNC(=O)C(N)c2c(C)n[nH]c2C)cs1 (stereo unspecified) | -4.29
CN1CCN(Cc2cn3c(n2)CNCC3)CC1 | 33.11
CC[C@@H]1N(Cc2nccs2)CCC[C@]12CCC(=O)N2C | 45.22

SMILES | INHIBITION [%]
CCCc1cc(NCCN2CCNC2=O)n2nccc2n1 | 68.39
CC1(C)[C@@H]2CC=C(CN3CCCn4nc(C(=O)NCCO)cc4C3)[C@H]1C2 | 53.17
CCc1[nH]c2c(CNC(=O)C3CCS(=O)(=O)CC3)cc(C)cc2c1C | 13.65
Cc1noc(CNC2CCCN(Cc3noc(C4CC4)n3)C2)n1 (stereo unspecified) | 10.53
Cn1cccc1C(=O)N1CC2(CCN(C(=O)c3cccnc3)C2)C1 | 21.77
COc1cc(F)c(-n2cnc(CCNC(C)=O)c2)cc1F | 60.13
CCNC(=O)[C@@H]1C[C@@H](NC(=O)c2cccn2C)CN1CCCSC | 29.89
Cc1cc(C)n(CC(C)NC2CCN(Cc3cccc(O)c3)CC2)n1 (stereo unspecified) | 32.71
O=C(c1cccc(CNCC=Cc2ccccc2)c1)N1CCCC1 | 4.49
CCOCCNC(=O)c1ccc(OC)cc1I | 30.48
c1cc2nccc(CC3CCCN(C4CCOCC4)CC3)c2cn1 (stereo unspecified) | 24.56
CCNCc1ccc(OCc2ccc3c(c2)OCCO3)cc1 | 12.94
CN(CCc1cn[nH]c1)C(=O)C(c1ccc(F)cc1)N(C)C (stereo unspecified) | 38.67
CC1CCCN(Cc2csc(-c3ncccn3)n2)CC1 (stereo unspecified) | 53.03
COCCN1CCN(c2cccc(C)n2)Cc2ccc(C)nc21 | -21.77
CCOc1nc2cnccc2n(CC(=O)NCCc2ccccc2)c1=O | 28.85
CCn1ncnc1C(C)Nc1cc(C)c2ccc(SC)cc2n1 (stereo unspecified) | -35.22
CN(Cc1ccoc1)C(=O)C1CC(=O)N(Cc2ccncc2)C1 (stereo unspecified) | 10.91
Cc1nc(N)cc(C2CCN2CCOc2ccccc2)n1 (stereo unspecified) | -43.34
COc1ccc2c(C)c(C(=O)NC3CCOCC3)oc2c1 | -8.3
CN1CC[C@H]2OCC[C@@]2(C(=O)NCCc2ccccn2)C1 | 23.81
COc1cc(NCCCSc2nnc(C)s2)ncn1 | -29.43

SMILES | INHIBITION [%]
CC(NCC1CCN(CCO)CC1)c1ccc(OC(F)(F)F)cc1 (stereo unspecified) | 47.68
CC(C)c1ccc(CN2CCC3(CCCN(c4nncs4)C3)C2)cc1 (stereo unspecified) | 5.52
O=C(N1CCCC1)N1CCc2c(CNc3ncccn3)cncc2C1 | 34.98
CSc1ccc(NCC(=O)NC(=O)NCC(F)(F)F)cc1F | 18.63
CC(C)Oc1ncccc1CNC(=O)N1CCOCC1 | -10.84
Fc1cccc(Cl)c1CN1CCn2c(nnc2C2CC2)C1 | 7.67
FC(F)(F)c1ccc2[nH]c([C@H]3CCNC3)nc2c1 | 62.8
CSc1nc2ccsc2c(=O)n1CC(=O)N1CCCCC1C (stereo unspecified) | -24.07
COc1cccc(F)c1C(C)NC(=O)NCc1ccnc(C)n1 (stereo unspecified) | -38.35
CCn1nc(C)c(CN(CCOC)C(=O)c2cnc(C)nc2O)c1C | 48.68
CCCN(C(=O)c1ocnc1C)C1CCCN(Cc2ccccc2)C1 (stereo unspecified) | 4.72
c1ccc(OCc2n[nH]c3c2CN(Cc2cccs2)C3)nc1 | 29.45
Cn1cccc1C(=O)N1CCC2(CC1)CC(N1CCOCC1)C2 | 35.89
CN(C)C(=O)c1cccc(CN2CCOC(Cn3cncn3)C2)c1 (stereo unspecified) | 74.35
CN(C)c1ccc(C(=O)N2CCCC(n3cccn3)C2)nn1 (stereo unspecified) | 37.68
CC(C)C(O)CCNC(=O)Nc1cc(F)ccc1-n1cccn1 (stereo unspecified) | 37.43
CCOC(=O)c1sc2ccsc2c1CNC(=O)CCOC | 27.47
CCN1CCCC1CN(Cc1cc[nH]n1)CC1CCN(CCOC)CC1 (stereo unspecified) | 18.63
O=C1NCC(C(=O)Nc2ncc(Cc3ccccc3)s2)N1 (stereo unspecified) | 53.98
COc1cccc(SCCCn2cnc3c(N)ncnc32)c1 | 52.19
NCc1cn(CC2CCCN(C(=O)NCCc3ccc(F)cc3)C2)nn1 (stereo unspecified) | 62.51
CCS(=O)(=O)CCCN1CCSCC1c1ccc(Cl)cc1 (stereo unspecified) | 52.98

SMILES | INHIBITION [%]
Cc1nc(C)c(S(=O)(=O)NC(=O)c2ccoc2)s1 | 44.86
c1cc(CNCC2OCCc3cn(CC4CCOCC4)nc32)ccn1 (stereo unspecified) | -66.93
Cn1nccc1-c1nc2c(cc1C(=O)O)CCN(CC1CC1)CC2 | 52.66
Cc1c(C(C)NC2CCCC2)cnn1-c1ccc(F)cc1F (stereo unspecified) | 12.43
CCNc1cc2c(nn1)CCN(C(=O)c1ccc3c(c1)OCO3)C2 | -17.37
Cc1nc(CN2CCC3(C2)CN(C(=O)c2conc2C)C3)cs1 | 3.95
CS(=O)(=O)CCC(=O)Nc1ccsc1 | 10.22
NC(=O)CSCCC(=O)NCC1CC1 | 37.87
CC(NCc1cccs1)c1ccc(OCc2nccn2C)cc1 (stereo unspecified) | 63.46
Cc1ncoc1C(=O)N1CCc2[nH]nc(-c3ccc4c(c3)OCO4)c2C1 | -4.53
CC(C(=O)N1CCC(Nc2cccnn2)CC1)n1cccn1 (stereo unspecified) | 9.17
CNc1cncc(C2CCN(C(=O)c3cnco3)CC2)n1 | 56.93
Cc1noc(NC(=O)c2ccc(Br)cc2)n1 | -43.47
Cc1ccccc1NC(=O)N1CCN(Cc2noc(C3CC3)n2)CC1 | 71.93
CC(NC(=O)NCc1cccnc1N(C)C)c1cccs1 (stereo unspecified) | 51.31
Cn1nc2c(cc1=O)CN(Cc1nc(-c3ccccn3)no1)CC2 | 50.75
CCc1nc(C2CCCN2CCn2cncn2)no1 (stereo unspecified) | 58.49
CCOc1ccc(C(F)(F)F)cc1NC(=O)NCc1noc(C)n1 | -40.82
Cc1ccc(NC2CCN(C(=O)CN(C)C3CC3)CC2)nn1 | 21.31
Cc1nn(C)c(N2CCOCC2)c1CNC(C)c1ccco1 (stereo unspecified) | -39.37
O=C(CCC1CCN(C2CSCCSC2)CC1)NCC1CCCO1 (stereo unspecified) | -15.37
CS(=O)(=O)N1CCCC12CCCN(C(=O)c1ccno1)C2 (stereo unspecified) | 7.3

SMILES | INHIBITION [%]
NC(=O)c1ccccc1-n1cc(-c2cccc(C(=O)O)c2)cn1 | 0.51
CNC(=O)c1cc2c(s1)CCN(C(=O)CCC1CCCN(C)C1)C2 (stereo unspecified) | -4.26
CCOCCN1CCN(Cc2cccc(C(=O)N(C)C)c2)CC1C (stereo unspecified) | 30.29
CN(C)C(=O)CN1CCCCC1c1nc(N)ncc1-c1ccccc1 (stereo unspecified) | -19.81
Cc1nc(CNCC2CNc3ccnn3C2)cs1 (stereo unspecified) | 0.05
CCCn1nnnc1CN(c1ccc(C)cc1)C(C)C | 7.67
COc1ccccc1C(O)CNCc1c(C(C)C)nn(C)c1N(C)C (stereo unspecified) | 63.95
CCn1nc(C)c2c1cnn2CCNS(=O)(=O)c1cccs1 | 61.77
O=C(c1c[nH]c2ccccc2c1=O)N1CCSCC1 | 40.47
Cc1cccc2c1cnn2CCCNC(=O)c1cnn(C)c1 | 2.66
COCC(=O)NCC1(COc2cccnc2)C[C@@H](O)[C@@H](O)C1 (stereo partly specified) | -40.44
CN(C)c1ncc(-c2ccncc2)c(CCNC(=O)C2CC2)n1 | -33.32
Cc1cc(C)n(C2CN(CC(O)COc3ccc(F)cc3)C2)n1 (stereo unspecified) | 12.31
O=C(O)C1(Cc2ccc(F)cc2F)CCCN(Cc2ccncc2)C1 (stereo unspecified) | 43.57
CCN(CC)CC1CCN(C(=O)CCn2cccn2)CC1 | -13.06
COc1nn(C)c2c1CCCN(S(=O)(=O)c1cccc(C)c1)C2 | 23.43
CN1CCc2nc(N(C)C)nc(N3CCC(O)CC3)c2C1 | 21.24
O=C(N1CCCC1)C1(Cc2ccc(-c3cccs3)cc2)CCNC1 (stereo unspecified) | 17.24
